In all, about 48,000 compounds went through this assay and about 13,000 (27%) showed an effect of 50% or more. The list shows a part of the results.

The test system of the assay is Wolbachia pipientis. Kind of assay: Anti-Wolbachia Cell-Based Screen. Type of assay: functional. On the set-up: scale not given: in the data most compounds retested in dose-response had high values. The conditions noted are these: 5 µM.
In the case of `CN(C)[C@@H]1CCN(S(=O)(=O)c2cn(C)cn2)[C@H]1Cc1cccnc1.O=C(O)C(F)(F)F.O=C(O)C(F)(F)F.O=C(O)C(F)(F)F`, the “Percent Effect” value is listed as 0.7375%.
Consider `CC1CN(CC(=O)Nc2nncs2)CCN1Cc1nccn1C` (stereo not given), for which the “Percent Effect” value is -11.48%.
The same measure for `Cc1nnc(CN(C)CC2CCCCC2)o1`: 96.6%.
On to `OCC1CCCN1c1cc(NCCNc2ccccn2)ncn1` (stereo not given), for which the “Percent Effect” value is on record as 1.6%.
With `OCC1CCCN(c2ncnc3c2Cc2ccccc2OC3)C1` (stereo not given), the “Percent Effect” value amounted to 5.574%.
`CC(C)c1n[nH]c(C(=O)Nc2ccccn2)c1Br`: the “Percent Effect” value is 113.3%.
In the case of `CNC(=O)CCCNCc1c(C)nn(C)c1N(C)C` it was -1.91%; in that of `COc1ccc(O[C@H]2COCCN(Cc3c[nH]c4ccccc34)C2)cc1`, 17.89%.
For the compound `Cc1ccc(N2C[C@H](C(=O)N3CCOCC3)[C@@H]3CCO[C@@H]3C2)nn1`, the “Percent Effect” value is -2.103%.
The same measure for `Cc1nc(CN2CCc3nc(N4CCCC4)nc(NC(C)C)c3C2)cs1`: -7.957%; for `COc1ccc(-c2noc([C@@H]3C[C@@H](O)CN3C3CCCCC3)n2)cc1`: -13.77%; for `COc1ncnc2c1CCN(Cc1cccc(C)n1)CC2`: 95.16%.
In the case of `Cn1nc(C2CCN(CC(=O)NC3CC3)CC2)n(-c2ccccc2)c1=O` it was 1.77%; in that of `CCCn1nc2c(cc1=O)CN(CC(=O)N(C)c1nccs1)CC2`, -22.84%; in that of `CC(=O)c1c(C)cc(C)c(CS(=O)(=O)c2nccn2C)c1C`, -11.41%.
On to `Cn1cnc(S(=O)(=O)N2CCN(Cc3ccco3)CC2)c1Cl`, for which the “Percent Effect” value is reported as -3.277%.
In the case of `Cc1nc(COC[C@H]2CC[C@H]3[C@H](CCN3C(N)=O)O2)cs1` it was -9.234%; in that of `CS(=O)(=O)NCCNC(=O)C1(c2cccc(Cl)c2)CC1`, 8.855%; in that of `CSCC[C@@H](CO)n1ccnc1-c1nccn1C`, -1.218%.
In the case of `Cc1ncsc1CCC(=O)NCc1csc(N2CCCC2)n1` it was 13.92%; in that of `O=C(COCc1ccccc1)N1CCCC1c1noc(C2CC2)n1` (stereo not given), 106.9%.
For the compound `Fc1cccc2c1CCC2NCc1cnc(N2CCOCC2)nc1` (stereo not given), the “Percent Effect” value is 3.105%.
In the case of `Cc1nc(C)c(CNCC2CCCn3ccnc32)s1` (stereo not given) it was -11.09%.
In the case of `O=C(Cn1cccn1)N1CCC(Oc2ccc(C(F)(F)F)cn2)CC1` it was 107%.
In the case of `CC(C)(C)n1cc(C#N)cc1NC(=O)CCS(=O)(=O)C1CCCC1` it was -10.01%; in that of `Cc1ccc2c(c1)C1(CC2)CCN(c2nncs2)CC1`, -2.782%; in that of `COC(=O)CC(NC(=O)CCCn1cccn1)c1ccc(Cl)cc1` (stereo not given), -43.24%.
As to `Cc1cc(C)c2nc(CN3CCOC(CCO)C3)cc(O)c2c1` (stereo not given), the “Percent Effect” value is recorded as -3.808%.
Take `O=C(NCc1nnc2n1CCC2)c1ccc(C2CCCO2)s1` (stereo not given): the “Percent Effect” value came out at 92.93%.
The same measure for `CCN(CC)c1ccc(-c2nc(-c3cccc(OC)c3OC)no2)cn1`: -1.328%; for `Cc1cc(C(=O)Nc2ccc(OCC3CCOCC3)cc2)[nH]n1`: 0.7277%.
For `COc1cc(C2(C(=O)NC3CCN(C4CC4)CC3)CC2)ccc1C`, the “Percent Effect” value is -9.965%.
The same measure for `NC(=O)CSc1ccccc1NC(=O)C1CCCC1`: 99.94%; for `CCN1CCCC(O)(CNCc2ccccn2)C1` (stereo not given): -18.44%.
In the case of `O=C(CCn1ccc2ccccc21)N1CCC(Nc2cccnc2)CC1` it was -9.935%; in that of `Cc1nc(C(C)N(C)Cc2nc(CCC(C)C)no2)c(C)s1` (stereo not given), 1.881%.
In the case of `COCCN1C[C@H]2CC[C@@H]1CN(Cc1nc3ccccc3n1C)C2` it was 17.95%; in that of `CC1CCC(NS(=O)(=O)CC(=O)Nc2ccc(N3CCCC3)cn2)CC1` (stereo not given), -1.172%.
`O=C(O)C(F)(F)F.c1cncc(C2CC3(CCN(c4cnccn4)CC3)c3ccccc32)c1` (stereo not given): the “Percent Effect” value is reported as 23.08%.
In the case of `Cc1ccccc1-c1cncc(C2CCN(CC(=O)N(C)C)CC2)n1` it was 124.8%; in that of `Cc1ccc(NC2CCN(C(=O)CCCn3ccnc3C)CC2)nn1`, 100.9%.
Turning to `Cc1ccc(CN2CCOC3(CCCN(C(=O)c4ccco4)C3)C2)s1.O=C(O)C(F)(F)F` (stereo not given), the “Percent Effect” value is on record as 12.79%.
Take `Cc1ncc(-c2ccnc(N3CC[C@H](O)C3)n2)c(-c2cccnc2)n1`: the “Percent Effect” value came to 109%.
The same measure for `CC(=O)Nc1nc(CN2CCCC2Cn2cccn2)cs1` (stereo not given): -22.51%; for `CCN(CCOC)C(=O)CCc1scnc1C`: 1.791%.
As to `COc1ccc(C2OC(COc3ccc(C)cc3)=NN2C(C)=O)cc1` (stereo not given), the “Percent Effect” value amounted to 120.9%.
The same measure for `NC(=O)c1csc(N2C[C@@H](CN3CCOCC3)[C@@H](CO)C2)n1`: 103.5%; for `Cc1nc(C2CCCN2C(=O)CCCn2cccn2)no1` (stereo not given): 80.92%.
The same measure for `COc1ccc(-c2cn(CCn3c(C)cc(C)nc3=O)nn2)cn1`: 13.66%.
In the case of `c1coc(CN2CCn3c(CN4CCOCC4)nnc3C2)c1` it was 0.1546%; in that of `COc1ccc(CN2CCCCCC2c2cccs2)c(O)c1` (stereo not given), 114.4%; in that of `COc1ccccc1CN1CCN(CCN2CCOC2=O)CC1`, -7.896%.
Turning to `Cc1ccc(C(=O)N(Cc2ccccc2F)C2CC2)c(=O)[nH]1`, the “Percent Effect” value was -1.047%.
In the case of `CCOc1ccc(CNCc2ccc(C(=O)NC)cc2)cc1OCC` it was -3.882%; in that of `CC(C)N(C)Cc1n[nH]c2c1CCN(C(=O)c1cc[nH]n1)C2`, 93.85%.
With `O=C(COC1CCCC1)N1CCCC1c1noc(C2CC2)n1` (stereo not given), the “Percent Effect” value amounted to -26.64%.
`CN(C)C(=O)C1CCC2(CCN(C(=O)Nc3ccccc3)CC2)O1` (stereo not given): the “Percent Effect” value turned out to be 111.7%.
With `CCc1cc(C(=O)N2CCCC(c3cc(=O)nc4n3CCC4)C2)no1` (stereo not given), the “Percent Effect” value stood at 113.8%.
As for `CC(C)C(NC(=O)c1ccc(=O)[nH]c1)c1nnc2n1CCNCC2` (stereo not given), the “Percent Effect” value came out at 5.765%.
On to `CSc1cccc(CN(C)C(=O)CN2CCN(c3ncccn3)CC2)c1`, for which the “Percent Effect” value is recorded as -6.038%.
For `CCc1nc(CCNC(=O)C2CC2)sc1C`, the “Percent Effect” value is -12.51%.
Take `CCN(CC)C(=O)CN(C)C(=O)c1cccn1CCc1ccccc1`: the “Percent Effect” value is given as 1.592%.
In the case of `CN(C)Cc1cc(=O)n2c(n1)CN(CC1CCOCC1)CCC2` it was -13.06%; in that of `CC(=O)N1CCC(N2CCOC[C@H]2c2nc(-c3ccncc3)c[nH]2)CC1`, -16.93%.
For `Cc1ccc(CN2CCc3ncc(CNS(C)(=O)=O)n3CC2)o1.O=C(O)C(F)(F)F`, the “Percent Effect” value is -0.4637%.
For the compound `COc1cccc(OCC(=O)NS(=O)(=O)c2cc(F)ccc2F)c1`, the “Percent Effect” value was determined as -14.39%.
The same measure for `COc1ncc(C2CC(=O)NCc3nc4ccccn4c32)cn1` (stereo not given): 2.979%; for `Cn1cc(CCC(=O)N2CCCN(c3ncccc3C#N)CC2)cn1`: 89.9%; for `Cc1ccc(C(=O)N2CCN3C[C@H](Oc4cncnc4)C[C@H]3C2)cn1`: -3.915%.
In the case of `Cc1cnn(C2CCCN(C(=O)Cc3c(C)nn(C)c3C)C2)c1` (stereo not given) it was 112.6%.

The values above are taken from ChEMBL document CHEMBL3988442, “University of Dundee, Small-Polar-MMV Screening Library” (2021).
